An excerpt weighted towards active compounds, which were near 2.2% of everything screened.
HSP90 inh – HSP90 inhibitors, primary screen, cell lysate, luminescence. Heat shock protein HSP 90 (rabbit reticulocyte lysate; luciferase refolding). Rabbit reticulocyte lysate, luciferase refolding luminescence, 3 h. inhibition, % at 5.6 µM. 290,000 tested, 0.91% active. AID 1789, 2009;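 active means inhibition above the screen-wide mean plus 3 SD, computed separately per campaign, cut at about 16% in these data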;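 further: 0% = DMSO wells and 100% = 60 µM geldanamycin wells; inhibitors lower the luminescence because luciferase stays unfolded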
TROY NFkB inh – inhibitors of TROY-driven NF-kB signaling, primary screen, Q293 LMP1-TROYcd cells, NF-kB luciferase, uHTS; Q293 LMP1-TROYcd NF-kB luciferase reporter, 4 h; inhibition, % at 10 µM; 360,000 tested, 0.98% active;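 active means compounds whose plate-normalised and pattern-corrected inhibition of the luciferase reporter signal at the single screening dose is 50% or more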
LGR2 antag – inhibitors of bursicon-induced LGR2 CRE-luciferase signal, primary screen, cell-based, HEK293, CRE-luciferase reporter, bursicon stimulation; Drosophila bursicon receptor LGR2 (rickets); bursicon-stimulated, 4 h; inhibition, % at 9.99 µM; 380,000 tested, 0.35% active; AID 720647, 2013;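 active means drop in luminescence signal, shown as inhibition above about 50% in the replicate tests, limit read from the data, passing the limit was not always enough; inconclusive means probably only some replicates passing the limit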;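 further: agonist challenge used bursicon conditioned medium at about half maximal strength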
TWEAK Fn14 block – inhibitors of TWEAK-Fn14 signaling, primary screen, luciferase reporter cells, uHTS | TWEAK-stimulated Fn14 reporter cells, luciferase luminescence, 8 h | inhibition, % at 10 µM | 360,000 tested, 2% active; in the data active means inhibition above about 50%
HSP90 confirm – HSP90 inhibitors, confirmation, cell lysate, luminescence | inhibition, % at 5.9 µM | shares compounds with HSP90 inh | rabbit reticulocyte lysate, luciferase refolding luminescence, 3 h | 2,300 tested, 64% active | AID 1846, 2009; in the data active means inhibition above about 18%;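 further: 0% = vehicle wells and 100% = reference inhibitor wells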
FLuc counter – firefly luciferase inhibitors, HSP90 counter-screen, confirmation, artefact control for HSP90 inhibitor project, biochemical, luminescence, triplicate; inhibition, % at 5.9 µM; purified native firefly luciferase; shares compounds with HSP90 inh; 2,300 tested, 48% active; AID 1847, 2009;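 active means inhibition above the mean inhibition of all tested sample wells plus 3 SD, cut at about 10% in these data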;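 further: 0% = DMSO with luciferase and 100% = wells lacking luciferase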
Target sequence (P08659 whole entry, looked up): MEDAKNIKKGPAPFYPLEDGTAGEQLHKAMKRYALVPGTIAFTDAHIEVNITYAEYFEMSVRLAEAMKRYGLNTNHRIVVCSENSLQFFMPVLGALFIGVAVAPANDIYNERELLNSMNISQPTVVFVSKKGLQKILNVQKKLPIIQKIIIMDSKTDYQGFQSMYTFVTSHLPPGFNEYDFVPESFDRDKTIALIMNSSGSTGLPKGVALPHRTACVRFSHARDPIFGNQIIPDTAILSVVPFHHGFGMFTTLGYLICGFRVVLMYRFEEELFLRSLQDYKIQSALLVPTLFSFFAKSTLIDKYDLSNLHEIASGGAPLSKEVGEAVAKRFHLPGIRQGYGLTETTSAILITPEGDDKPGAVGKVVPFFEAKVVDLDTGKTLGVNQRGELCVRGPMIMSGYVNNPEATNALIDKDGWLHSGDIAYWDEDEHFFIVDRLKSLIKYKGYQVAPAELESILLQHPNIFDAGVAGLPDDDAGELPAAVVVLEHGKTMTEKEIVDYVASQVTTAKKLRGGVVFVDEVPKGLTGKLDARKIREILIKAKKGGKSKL
An asterisk follows results filed as active; ? = inconclusive; . = no result given.

SMILES	HSP90 inh	TROY NFkB inh	LGR2 antag	TWEAK Fn14 block	HSP90 confirm	FLuc counter
Cc1ccc(C2/C(=C(/O)c3cnn(-c4ccccc4)c3C)C(=O)C(=O)N2CCN2CCOCC2)o1 (stereo unspecified)	21*	-11	.	18	16	5
O=S(=O)(O)c1cccc(N=Nc2c(O)ccc3ccccc23)c1	33*	3	-4	-3	34*	0
O=C(CSc1nnc(-c2cccnc2)o1)Nc1ccc(Br)cc1	18*	1	0	27	-5	-6
Cc1ccc(Nc2nc(-c3sc(NC(=O)c4ccc([N+](=O)[O-])cc4)nc3C)cs2)cc1	81*	.	.	.	45*	-10
Cc1ccc(S(=O)(=O)Nc2ccc3c(c2)CC(=O)N([C@@H](C)CO)C[C@@H](C)[C@H](CN(C)Cc2ccc4c(c2)OCO4)O3)cc1	.	.	8	.	.	.
Cn1c(O)c(N=NC(=O)CNC(=O)c2ccccc2)c2ccccc21	6	-5	4	-12	.	.
O=C(C[C@@H]1CC[C@@H]2[C@H](COC[C@H](O)CN2Cc2cccc(-c3ccncc3)c2)O1)N1CCN(c2ccccc2)CC1	.	.	1	.	.	.
CS(=O)(=O)Nc1ccc2c(c1)[C@H]1C[C@@H](CC(=O)N3CCCCC3)O[C@H](CO)[C@H]1O2	.	.	8	.	.	.
C[C@@H]1CN([C@@H](C)CO)C(=O)c2cc(-c3cccc(F)c3)cnc2O[C@@H]1CN(C)C(=O)c1ccccn1	.	.	6	.	.	.
O=C(CCc1ccccc1)NC1(Cc2ccccc2)CCN(CCc2cccs2)C1=O (stereo unspecified)	.	-16	-33	20	.	.
Cc1[nH]c2ccccc2c1/C=N/Nc1nncn1N	78*	-24	-94	-27	-10	-37
CC1=Nc2cccc3cccc(c23)N1C	15	-22	-10	8	.	.
CC(C)(C)c1ccc(C(=O)Nc2nnc(SCC(=O)NCC3CCCO3)s2)cc1 (stereo unspecified)	36*	6	-46	71*	54*	45*
Cc1cccc(C(=O)O/N=C(\N)Cc2ccc([N+](=O)[O-])cc2)c1	2	-21	11	-20	.	.
COc1ccc(S(=O)(=O)Nc2cccc3c2O[C@@H](CN(C)S(=O)(=O)c2cn(C)cn2)[C@H](C)CN([C@@H](C)CO)C3=O)cc1	.	.	-25	.	.	.
C[C@H]1CN([C@@H](C)CO)C(=O)c2ccccc2-c2ccccc2CO[C@H]1CN(C)C(=O)c1ccc(F)cc1	.	.	13	.	.	.
O=C(CSc1nc2ccccc2c(=O)n1NC(=O)Cc1ccccc1)NCc1ccccc1	7	-9	.	1	.	.
O=Cc1ccc(-c2ccc(C(=O)O)cc2)o1	17*	-3	4	-3	10	1
COc1cccc(C(=O)Nc2ccc3ccccc3c2)c1	18*	17	?	63*	46*	37*
O=C(Nc1nc2ccccc2[nH]1)NC1CCCCC1	23*	22	-17	49	24*	6
O=C(C1CCCCC1)N1CC2(C1)[C@@H](c1ccccc1)[C@@H](CO)N2C(=O)NC1CCCC1	.	.	-11	.	.	.
N#CC(Cc1cccc(CC(C#N)(c2ccccc2)c2ccccc2)c1)(c1ccccc1)c1ccccc1	40*	3	-4	-10	11	-7
Cc1oc(-c2ccc(-c3ccccc3)cc2)nc1CN(C)C1CCOC1 (stereo unspecified)	75*	-1	-98	43	86*	-2
CCOC(=O)c1sc(NC(=O)c2ccc(C)o2)nc1C	45*	-26	.	9	44*	-14
COc1ccc(-n2c(C)cc(/C=N/Nc3nnc(C)n3N)c2C)cc1	75*	6	3	-6	-5	-7
SMILES	HSP90 inh	TROY NFkB inh	LGR2 antag	TWEAK Fn14 block	HSP90 confirm	FLuc counter
C=CCSc1nnc(-c2ccccc2N=Cc2c(C)[nH]n(-c3ccccc3)c2=O)c(=O)[nH]1	22*	-16	.	-27	-4	-8
Cc1ccc(-c2nc(-c3ccccc3)no2)c(Cl)c1	54*	81*	67*	101*	90*	86*
Cc1ccc(C2=NNC(=Nc3ccc(F)cc3)SC2)cc1	2	-12	-99	22	.	.
CCOc1ccc(C(=O)Nc2nnc(SCC(=O)NCC3CCCO3)s2)cc1 (stereo unspecified)	36*	36	78*	69*	61*	44*
COc1cc2sc(NC(=O)c3ccco3)nc2cc1Cl	2	-72	-36	-15	.	.
Cc1cc(C(=O)COC(=O)c2cccn2C)c(C)n1Cc1ccco1	40*	76*	53*	74*	66*	66*
O=C(NC1=NCCS1)c1cc2ccccc2o1	34*	20	.	82*	56*	47*
CCn1c(C)nc2cc(-c3nc4n(n3)Cc3ccccc3-4)ccc21	88*	.	.	105*	97*	92*
COc1ccc(CCN(C(=S)Nc2ccccc2)C2CC(=O)N(c3ccccc3)C2=O)cc1 (stereo unspecified)	-2	2	.	9	.	.
C[C@H](CO)N1C[C@H](C)[C@H](CN(C)C(=O)c2ccncc2)Oc2ncc(C#CC3CCCC3)cc2C1=O	.	.	-4	.	.	.
CCS(=O)(=O)N1CCC2(CC1)CN(C(=O)Nc1c(C)noc1C)[C@@H](CO)c1[nH]c3cc(OC)ccc3c12	.	.	2	.	.	.
Cc1cc(=O)n(-c2ccc(O)cc2)[nH]1	18*	-4	.	10	-2	-4
O=C(Nc1ccccc1)N1C[C@@H]2[C@H](c3ccccc31)[C@@H](CO)N2C(=O)c1ccncc1	.	.	-15	.	.	.
O=C(O)CCCCCn1c(SCC(=O)c2ccc(O)c(O)c2)nc2ccsc2c1=O	2	-1	29	17	.	.
COC(=O)[C@H]1[C@H](CO)[C@H]2Cn3c(ccc(-c4ccccc4F)c3=O)[C@H]2N1Cc1ccncc1	.	.	5	.	.	.
O=C(NCC[C@@H]1CC[C@@H](NS(=O)(=O)c2cccc(F)c2)[C@@H](CO)O1)C1CCC1	.	.	-9	.	.	.
CC(C)Oc1ccc(/C(O)=C2/C(=O)C(=O)N(Cc3cccnc3)C2c2ccco2)cc1 (stereo unspecified)	20*	-6	.	13	3	15*
C[C@@H]1CN([C@H](C)CO)C(=O)Cc2cc(NC(=O)Cc3ccccc3)ccc2O[C@@H]1CN(C)Cc1ccc(C(=O)O)cc1	.	.	-11	.	.	.
COc1ccc(-n2ncc3c(N4CCN(c5cc(C)ccc5C)CC4)ncnc32)cc1	-3	-11	9	-18	.	.
COc1ccc2[nH]c3c(c2c1)CCN1C(=O)C(CC(=O)NCCc2ccccn2)C[C@H](C(=O)N2CCCCC2)[C@@]31CCc1ccccc1 (stereo partly specified)	.	4	22	7	.	.
COc1ccc(-c2cc(=O)oc3c(C)c(OCC(=O)N(C)C)ccc23)cc1	0	-2	-8	-23	.	.
Oc1c(C=NCc2ccncc2)sc2ccccc12	21*	.	.	.	-2	-23
CC(C)N(C(=O)Nc1ccc2nsnc2c1)C(C)C	29*	.	82*	.	8	-2
C[C@H]1CN([C@@H](C)CO)C(=O)c2cc(NC(=O)NC3CCCCC3)ccc2O[C@@H]1CN(C)C(=O)Nc1ccc(C(F)(F)F)cc1	.	.	-14	.	.	.
COCCn1c(C)cc(C(=O)CSc2nnc(C)s2)c1C	48*	13	.	91*	80*	72*

Source: PubChem BioAssay
